Experimental data taken from the supplement of paper PMC6555819.

What was measured:
Assay in all cases: PBM binding z-score (relative to random genomic background probes); higher = stronger binding; sequences stand for … in GC…GCGATTGACAGCGTAGAATGAAGG
[1] = test system: FXR:RXRa (NR concentration 270 nM, RXRa partner concentration 90 nM)
How it was run: (§1)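 For binding z-scores, the reference was random background probes on custom Agilent 4×180K protein-binding microarrays. These arrays were incubated 1 h with ligand-free nuclear receptor dimers in PBS pH 7.4, 2% milk, 0.02% Triton X-100, 1 mM DTT, 0.2 mg/mL BSA and 0.4 mg/ml salmon testes DNA. Fluorescence was scanned after antibody detection of each partner (one per run) and regression-normalized.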

[2] = test system: LXRa:RXRa (NR concentration 270 nM, RXRa partner concentration 90 nM)
How it was run: as §1

[3] = test system: LXRa homodimer (NR concentration 270 nM)
How it was run: as §1

[4] = test system: LXRb:RXRa (NR concentration 270 nM, RXRa partner concentration 90 nM)
How it was run: as §1

[5] = test system: LXRb homodimer (NR concentration 270 nM)
How it was run: as §1

[6] = test system: PPARa:RXRa (NR concentration 270 nM, RXRa partner concentration 90 nM)
How it was run: as §1

[7] = test system: PPARg:RXRa (NR concentration 180 nM, RXRa partner concentration 90 nM)
How it was run: as §1

[8] = test system: PPARg:RXRa 270nM:90nM, anti-RXR (NR concentration 270 nM, RXRa partner concentration 90 nM)
How it was run: as §1

[9] = test system: PPARg:RXRa 30nM:10nM, anti-RXR (NR concentration 30 nM, RXRa partner concentration 10 nM)
How it was run: as §1

[10] = test system: PPARg:RXRa 90nM:30nM, anti-RXR (NR concentration 90 nM, RXRa partner concentration 30 nM)
How it was run: as §1

[11] = test system: PPARg:RXRa DBDmut IVT, anti-RXR (DBD mutation: RXRa K156A/R161A, NR concentration 270 nM, RXRa partner concentration 90 nM)
How it was run: as §1

[12] = test system: PPARg:RXRa IVT, anti-PPARg (NR concentration 270 nM, RXRa partner concentration 90 nM)
How it was run: as §1

[13] = test system: PPARg DBDmut:RXRa IVT, anti-PPARg (DBD mutation: PPARg1 K132A/R137A, NR concentration 270 nM, RXRa partner concentration 90 nM)
How it was run: as §1

[14] = test system: PPARg DBDmut IVT, anti-PPARg (DBD mutation: PPARg1 K132A/R137A, NR concentration 270 nM)
How it was run: as §1

[15] = test system: PPARg homodimer (NR concentration 180 nM)
How it was run: as §1

[16] = test system: PXR:RXRa (NR concentration 270 nM, RXRa partner concentration 90 nM)
How it was run: as §1

[17] = test system: PXR homodimer (NR concentration 270 nM)
How it was run: as §1

[18] = test system: RARa:RXR (NR concentration 270 nM, RXRa partner concentration 90 nM)
How it was run: as §1

[19] = test system: RARa homodimer (NR concentration 270 nM)
How it was run: as §1

[20] = test system: RARb:RXRa (NR concentration 270 nM, RXRa partner concentration 90 nM)
How it was run: as §1

| Sequence | PBM binding z-score [1] | PBM binding z-score [2] | PBM binding z-score [3] | PBM binding z-score [4] | PBM binding z-score [5] | PBM binding z-score [6] | PBM binding z-score [7] | PBM binding z-score [8] | PBM binding z-score [9] | PBM binding z-score [10] | PBM binding z-score [11] | PBM binding z-score [12] | PBM binding z-score [13] | PBM binding z-score [14] | PBM binding z-score [15] | PBM binding z-score [16] | PBM binding z-score [17] | PBM binding z-score [18] | PBM binding z-score [19] | PBM binding z-score [20] |
| --- | --- | --- | --- | --- | --- | --- | --- | --- | --- | --- | --- | --- | --- | --- | --- | --- | --- | --- | --- | --- |
| AGAACGAGGGAAATGAGTTGATAGCACGGGTGGC | -0.469 | -0.525 | -0.561 | -0.828 | -0.449 | -0.481 | 0.813 | -0.497 | -0.0468 | -0.319 | -0.231 | -0.564 | 0.432 | -0.941 | -0.441 | -0.411 | 0.0651 | -0.474 | -0.0061 | -0.45 |
| GGAACGAGGGCATTCGAGTTGATAGGATGGCGAT | 1.38 | 1.66 | -0.255 | -0.172 | -0.504 | 1.12 | 1.01 | 0.531 | -0.182 | -0.00549 | 2.57 | 2.23 | -0.409 | -0.611 | 0.00316 | 3.7 | 1.31 | 0.433 | -0.456 | 1.75 |
| CCGACTGGGGCAGAAAGGTTACCAAACCATCCGG | 0.151 | 0.796 | -0.38 | 1.02 | -0.812 | 2.22 | 1.48 | 2.84 | 0.501 | 2.07 | 1.37 | 1.71 | -0.76 | -0.56 | 0.448 | 0.803 | -0.532 | 1.58 | -0.491 | 1.86 |
| ATATGTAGGTGACATCCGGGTCATTCAGGCTATG | 2.96 | 2.62 | 0.319 | 2.21 | 0.147 | 5.01 | 6.79 | 5.7 | 2.91 | 5 | 7.69 | 8.07 | 4.09 | 3.49 | 3.11 | 3.52 | 2.13 | 3.62 | -0.0147 | 2.14 |
| CCTTACGCGTCAAGGTTATAGCACGGGTGGTACG | 0.452 | 0.749 | 0.096 | 0.771 | 0.153 | 1.14 | 0.691 | -0.0885 | -0.308 | 0.0411 | 0.185 | -0.0236 | -0.542 | -0.798 | 0.726 | 0.65 | 0.0877 | 1.02 | 0.124 | 0.97 |
| CCTAGTTGGTCAGTAGGTCACACACCGGATATGA | 1.75 | 1.75 | 1.22 | 1.64 | 0.533 | 3.62 | 4.58 | 4.46 | 2.18 | 3.85 | 4.79 | 5.74 | 0.241 | 0.396 | 3.06 | 1.68 | 0.364 | 2.76 | 2.47 | 2.91 |
| TCATATACGTAAAAGGTGAAAGTCGGTGTGGTAA | 1.58 | 1.77 | 0.215 | 1.7 | 0.467 | 2.81 | 1.68 | 3.88 | 4.6 | 4.19 | 2.65 | 1.71 | 2.06 | 2.25 | 1.84 | 1.35 | 0.642 | 1.89 | 1.88 | 1.9 |
| CCTCGGAGGAAAACAGGAGGTCAGAGCTGCCAGA | 0.663 | 1.69 | 1.63 | 1.44 | -0.702 | 2.13 | 0.128 | -0.0182 | -0.762 | -0.104 | -0.518 | 0.00562 | -1.65 | -1.51 | 1.04 | 1.5 | 0.172 | 1.95 | 0.262 | 1.53 |
| TAGCCTAGGTCATTCAGGGGCCGGTATAGAAAGC | 4.65 | 3.59 | 1.03 | 2.73 | 1.63 | 3.57 | 1.87 | 2.46 | 0.494 | 1.41 | 1.8 | 2.62 | 0.426 | -0.644 | 1.79 | 2.11 | -0.0709 | 3.04 | -0.178 | 3.79 |
| ACTAGTTGGTCAGCTGAGGTCACTCACAATTCGG | 2.19 | 2.57 | 1.98 | 2.87 | 0.671 | 3.26 | 1.04 | 1.68 | 0.169 | 1.19 | 1.45 | 2.35 | 0.323 | 0.891 | 1.61 | 4.97 | 1.53 | 3.69 | 0.562 | 3.34 |
| TCATCTAGGTAAAAGGTGAAAGTCGGTGTGGTAA | 1.68 | 1.89 | 0.186 | 1.97 | 0.11 | 5.64 | 10 | 9.2 | 8.75 | 10.8 | 5.49 | 5.73 | 2.1 | 1.06 | 2.69 | 1.53 | 0.241 | 2.8 | 1.26 | 2.15 |
| CCTACTCGGCCAAAGGTCATTGATTCCAATGCTC | 4.86 | 5.54 | 4.99 | 5.12 | 1.98 | 6.14 | 10.1 | 9.26 | 8.85 | 9.61 | 3.3 | 5.09 | 0.222 | -0.127 | 3.85 | 5.38 | 2.54 | 5.95 | 1.19 | 4.56 |
| ACTACAGGGTCATCGTAGGCCAGAGTACGCACAG | 6.89 | 5.5 | 0.216 | 4.08 | 0.987 | 5.89 | 5.88 | 5.25 | 2.32 | 3.77 | 1.66 | 3.47 | 2.18 | 1.55 | 1.49 | 4.76 | 0.458 | 4.67 | 0.217 | 4.45 |
| ATCGAAAGGTCGTGAGGTGGGTATACAGAAAGGC | 5.14 | 4.18 | 0.358 | 3.28 | 0.784 | 4.96 | 3.35 | 3.96 | 1.29 | 2.77 | -0.234 | 1.94 | 0.885 | 1.49 | 3.69 | 3.36 | 0.721 | 4.17 | 1.39 | 4.05 |
